# Measurements from the supplement of paper PMC6992640.
# Legend:
# Assay in all cases: cell viability of combination (% of vehicle); higher = less cytotoxic
# Details in all cases: 1 µM; 72 h; partner dose: 10 nM
# [1] = test system: HCI01 (cells of a triple-negative basal-like breast cancer xenograft)
# Method: (§1)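 PDX cells were treated for 72 h with each drug at 1 µM plus afatinib (10 nM; 1 µM for WHIM30). Luciferase viability is expressed as percent of vehicle.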
# [2] = test system: UCD52 (cells of a triple-negative basal-like breast cancer xenograft)
# Method: as §1
# [3] = test system: WHIM2 (cells of a triple-negative basal-like breast cancer xenograft)
# Method: as §1
# [4] = test system: HCI01; remark: listed apart in the source
# Method: (§2)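 PDX cells were treated for 72 h with each drug at 1 µM plus carfilzomib (10 nM; 100 nM for WHIM2). Luciferase viability is expressed as percent of vehicle.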
# [5] = test system: UCD52; remark: listed apart in the source
# Method: as §2
# [6] = test system: WHIM30 (cells of a triple-negative basal-like breast cancer xenograft)
# Method: as §2
SMILES,cell viability of combination [1],cell viability of combination [2],cell viability of combination [3],cell viability of combination [4],cell viability of combination [5],cell viability of combination [6]
O=C(c1ccc(F)c(F)c1Nc1ccc(I)cc1F)N1CC(O)(C2CCCCN2)C1 (configuration not stated) [Cobimetinib] + CN(C)C/C=C/C(=O)Nc1cc2c(Nc3ccc(F)c(Cl)c3)ncnc2cc1O[C@H]1CCOC1 [Afatinib],42.2,36.5,27,,,
CO[C@H]1/C=C/O[C@@]2(C)Oc3c(C)c(O)c4c(O)c(c(/C=N/N5CCN(C6CCCC6)CC5)c(O)c4c3C2=O)NC(=O)/C(C)=C\C=C\[C@H](C)[C@H](O)[C@@H](C)[C@@H](O)[C@@H](C)[C@H](OC(C)=O)[C@@H]1C [Rifapentine] + CN(C)C/C=C/C(=O)Nc1cc2c(Nc3ccc(F)c(Cl)c3)ncnc2cc1O[C@H]1CCOC1 [Afatinib],56.2,72.2,46.2,,,
CC(C)C(=O)OCC(=O)[C@@]12O[C@H](C3CCCCC3)O[C@@H]1C[C@H]1[C@@H]3CCC4=CC(=O)C=C[C@]4(C)[C@H]3[C@@H](O)C[C@@]12C [Ciclesonide] + CN(C)C/C=C/C(=O)Nc1cc2c(Nc3ccc(F)c(Cl)c3)ncnc2cc1O[C@H]1CCOC1 [Afatinib],67.5,99.5,41.3,,,
COc1ccc(CN2CCN(C(c3ccc(F)cc3)c3ccc(F)cc3)CC2)c(OC)c1OC.Cl.Cl [Lomerizine HCl] + CC(C)C[C@H](NC(=O)[C@H](CCc1ccccc1)NC(=O)CN1CCOCC1)C(=O)N[C@@H](Cc1ccccc1)C(=O)N[C@@H](CC(C)C)C(=O)[C@@]1(C)CO1 [Carfilzomib],,,,91.1,57.7,15.6
CC(C)C1=CC(=C2NNC(=O)N2c2ccc3c(ccn3C)c2)C(=O)C=C1O [Ganetespib (STA-9090)] + CC(C)C[C@H](NC(=O)[C@H](CCc1ccccc1)NC(=O)CN1CCOCC1)C(=O)N[C@@H](Cc1ccccc1)C(=O)N[C@@H](CC(C)C)C(=O)[C@@]1(C)CO1 [Carfilzomib],,,,66.1,58.6,23.7
CCc1c(Cl)c(O)c(Cl)c(O)c1C(=O)OC1C(C)OC(OCC2=CC=CCC(O)C(C)=CC(CC)C(OC3OC(C)(C)C(OC(=O)C(C)C)C(O)C3O)C(C)=CC(C)=CCC(C(C)O)OC2=O)C(OC)C1O (configuration not stated) [Fidaxomicin] + CC(C)C[C@H](NC(=O)[C@H](CCc1ccccc1)NC(=O)CN1CCOCC1)C(=O)N[C@@H](Cc1ccccc1)C(=O)N[C@@H](CC(C)C)C(=O)[C@@]1(C)CO1 [Carfilzomib],,,,92.5,62.7,21.2
CN(C)c1ccc(O)c2c1CC1CC3C(N(C)C)C(=O)C(C(N)=O)=C(O)C3(O)C(=O)C1=C2O.Cl (configuration not stated) [Minocycline HCl] + CC(C)C[C@H](NC(=O)[C@H](CCc1ccccc1)NC(=O)CN1CCOCC1)C(=O)N[C@@H](Cc1ccccc1)C(=O)N[C@@H](CC(C)C)C(=O)[C@@]1(C)CO1 [Carfilzomib],,,,83.9,65.9,26.4
CN(C)CC=CC(=O)Nc1cc2c(Nc3ccc(F)c(Cl)c3)ncnc2cc1OC1CCOC1 (configuration not stated) [Afatinib (BIBW2992)] + CC(C)C[C@H](NC(=O)[C@H](CCc1ccccc1)NC(=O)CN1CCOCC1)C(=O)N[C@@H](Cc1ccccc1)C(=O)N[C@@H](CC(C)C)C(=O)[C@@]1(C)CO1 [Carfilzomib],,,,63.1,26.2,12.3
CO[C@@]12[C@H](COC(N)=O)C3=C(C(=O)C(C)=C(N)C3=O)N1C[C@@H]1N[C@@H]12 [Mitomycin C] + CC(C)C[C@H](NC(=O)[C@H](CCc1ccccc1)NC(=O)CN1CCOCC1)C(=O)N[C@@H](Cc1ccccc1)C(=O)N[C@@H](CC(C)C)C(=O)[C@@]1(C)CO1 [Carfilzomib],,,,51.1,64,23.5
CC(C)Nc1cc(-c2c[nH]c(C(=O)NC(CO)c3cccc(Cl)c3)c2)c(Cl)cn1 (configuration not stated) + CC(C)C[C@H](NC(=O)[C@H](CCc1ccccc1)NC(=O)CN1CCOCC1)C(=O)N[C@@H](Cc1ccccc1)C(=O)N[C@@H](CC(C)C)C(=O)[C@@]1(C)CO1 [Carfilzomib],,,,94,48.9,21.7
COc1ccccc1OCCNCC(O)COc1cccc2[nH]c3ccccc3c12 (configuration not stated) [Carvedilol] + CC(C)C[C@H](NC(=O)[C@H](CCc1ccccc1)NC(=O)CN1CCOCC1)C(=O)N[C@@H](Cc1ccccc1)C(=O)N[C@@H](CC(C)C)C(=O)[C@@]1(C)CO1 [Carfilzomib],,,,76.8,61.4,20.7
CC1(C)Cc2c(-c3ccccc3)c(-c3ccc(Cl)cc3)c(CC(=O)O)n2C1 [Licofelone] + CC(C)C[C@H](NC(=O)[C@H](CCc1ccccc1)NC(=O)CN1CCOCC1)C(=O)N[C@@H](Cc1ccccc1)C(=O)N[C@@H](CC(C)C)C(=O)[C@@]1(C)CO1 [Carfilzomib],,,,83.7,64.7,18.6
CCN1CCN(Cc2ccc(Nc3ncc(F)c(-c4cc(F)c5nc(C)n(C(C)C)c5c4)n3)nc2)CC1.CS(=O)(=O)O + CN(C)C/C=C/C(=O)Nc1cc2c(Nc3ccc(F)c(Cl)c3)ncnc2cc1O[C@H]1CCOC1 [Afatinib],40.5,40.5,82.2,,,
O=C1C=CC=CC1=C1NC(=C2C=CC=CC2=O)N(c2ccc(C(=O)O)cc2)N1 [Deferasirox] + CC(C)C[C@H](NC(=O)[C@H](CCc1ccccc1)NC(=O)CN1CCOCC1)C(=O)N[C@@H](Cc1ccccc1)C(=O)N[C@@H](CC(C)C)C(=O)[C@@]1(C)CO1 [Carfilzomib],,,,67.8,61.2,23.7
COc1cccc2c1C(=O)c1c(O)c3c(c(O)c1C2=O)CC(O)(C(=O)CO)CC3OC1CC(N)C(O)C(C)O1.Cl (configuration not stated) [Doxorubicin (Adriamycin) HCl] + CC(C)C[C@H](NC(=O)[C@H](CCc1ccccc1)NC(=O)CN1CCOCC1)C(=O)N[C@@H](Cc1ccccc1)C(=O)N[C@@H](CC(C)C)C(=O)[C@@]1(C)CO1 [Carfilzomib],,,,60.9,30.2,7.61
COc1cc2ncnc(Nc3ccc(F)c(Cl)c3)c2cc1NC(=O)C=CCN1CCCCC1 + CC(C)C[C@H](NC(=O)[C@H](CCc1ccccc1)NC(=O)CN1CCOCC1)C(=O)N[C@@H](Cc1ccccc1)C(=O)N[C@@H](CC(C)C)C(=O)[C@@]1(C)CO1 [Carfilzomib],,,,68.1,34.1,14.6
COc1cc2c(Oc3ccc(NC(=O)C4(C(=O)Nc5ccc(F)cc5)CC4)cc3F)ccnc2cc1OCCCN1CCOCC1 + CC(C)C[C@H](NC(=O)[C@H](CCc1ccccc1)NC(=O)CN1CCOCC1)C(=O)N[C@@H](Cc1ccccc1)C(=O)N[C@@H](CC(C)C)C(=O)[C@@]1(C)CO1 [Carfilzomib],,,,75.8,32.5,22.4
COc1cc(C(=O)NS(=O)(=O)c2ccccc2C)ccc1Cc1cn(C)c2ccc(NC(=O)OC3CCCC3)cc12 [Zafirlukast] + CN(C)C/C=C/C(=O)Nc1cc2c(Nc3ccc(F)c(Cl)c3)ncnc2cc1O[C@H]1CCOC1 [Afatinib],61.4,71.6,52.2,,,
Cc1c(C(=O)NN2CCCCC2)nn(-c2ccc(Cl)cc2Cl)c1-c1ccc(Cl)cc1 [Rimonabant] + CC(C)C[C@H](NC(=O)[C@H](CCc1ccccc1)NC(=O)CN1CCOCC1)C(=O)N[C@@H](Cc1ccccc1)C(=O)N[C@@H](CC(C)C)C(=O)[C@@]1(C)CO1 [Carfilzomib],,,,78.4,63,16.3
CCCCc1oc2ccccc2c1C(=O)c1cc(I)c(OCCN(CC)CC)c(I)c1.Cl [Amiodarone HCl] + CC(C)C[C@H](NC(=O)[C@H](CCc1ccccc1)NC(=O)CN1CCOCC1)C(=O)N[C@@H](Cc1ccccc1)C(=O)N[C@@H](CC(C)C)C(=O)[C@@]1(C)CO1 [Carfilzomib],,,,90.8,63.7,20.3
C=CC(=O)N1CCC(Oc2cc3c(Nc4ccc(Cl)c(Cl)c4F)ncnc3cc2OC)CC1 [Poziotinib] + CC(C)C[C@H](NC(=O)[C@H](CCc1ccccc1)NC(=O)CN1CCOCC1)C(=O)N[C@@H](Cc1ccccc1)C(=O)N[C@@H](CC(C)C)C(=O)[C@@]1(C)CO1 [Carfilzomib],,,,52.8,28.9,8.92
CN1CCC(COc2cnc(-c3cccc(Cn4nc(-c5cccc(C#N)c5)ccc4=O)c3)nc2)CC1 + CN(C)C/C=C/C(=O)Nc1cc2c(Nc3ccc(F)c(Cl)c3)ncnc2cc1O[C@H]1CCOC1 [Afatinib],39.9,60.5,51,,,
O=C(C=Cn1cnc(-c2cc(C(F)(F)F)cc(C(F)(F)F)c2)n1)NNc1cnccn1 + CC(C)C[C@H](NC(=O)[C@H](CCc1ccccc1)NC(=O)CN1CCOCC1)C(=O)N[C@@H](Cc1ccccc1)C(=O)N[C@@H](CC(C)C)C(=O)[C@@]1(C)CO1 [Carfilzomib],,,,57.3,40.1,5.58
CC(C)C1=CC(=C2NNC(=O)N2c2ccc3c(ccn3C)c2)C(=O)C=C1O [Ganetespib (STA-9090)] + CN(C)C/C=C/C(=O)Nc1cc2c(Nc3ccc(F)c(Cl)c3)ncnc2cc1O[C@H]1CCOC1 [Afatinib],49.1,30.9,29.1,,,
